What all share (assay): NCI-60 one-dose screen, 48 h (100 = growth as untreated, 0 = no growth, -100 = all killed)
Details in all cases: 10 µM

The test system of test [1] is DU-145 prostate.
Test [2] has as its system K-562 leukemia.
The subject of test [3] is MALME-3M melanoma.
The subject of test [4] is MDA-MB-231 breast.
Test [5] has as its system SF-268 CNS.
The subject of test [6] is SF-295 CNS.
The subject of test [7] is SF-539 CNS.
For test [8], the system named is UACC-257 melanoma.
The subject of test [9] is M14 melanoma.

This is part of a sample that, as a whole, favours compounds with a hit. Of some 83,000 tested, about 20% had one in any assay.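 How to read the values: 0–100, growth inhibition (40 = 60% inhibited); 0, no net growth; -100 to 0, cell death (-40 = 40% of starting cells died; -100 = all dead).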 Unmarked numbers belong to inactive results. Activity calls are given as the source filed them. How the source made its calls: active means growth percent below 10; inactive means the rest.

Regarding `O/N=C(\CSc1nnc(-c2c[nH]c3ccccc23)n1-c1ccccc1)c1ccc(Cl)cc1`, the growth is -30.9% (active) in test [1]; 6.93% (active) in test [2]; 11.1% in [3]; -54.5% (active) in test [4]; -49% (active) in [5]; 14.1% in [6]. Besides, the values for the growth in [7], in test [8] and in [9] were 29.5%, 44.3% and -47.3% (active), respectively.

For the compound `COc1cc2c3c(n(CCCN4CCOCC4)c(=O)c2cc1OC)-c1nc2c(cc1C3=O)OCO2`, the growth in test [1] is 3.38% (active); in [2], 25.9%; in test [3], 40.2%; in test [4], 6.41% (active); in test [5] it was 21.9%; in test [6], -30.8% (active). Also, the growth in [7] was -38.7% (active); in [8] it was 51%; in [9], 13.4%.

Consider `O=C(CSc1nnc(-c2c[nH]c3ccccc23)n1-c1ccccc1)c1ccccc1`, for which the growth in [1] was 85.7%; in test [2] it was 52.8%; in [3], 37.4%; in [4], 27%; in [5], 31.7%; in test [6], 72%. The figures for the growth in test [7], in test [8] and in [9] were 7.59% (active), 103% and 73.6%, respectively.

In the case of `COc1ccc2[nH]cc(/C=N/Nc3ccc(Br)cn3)c2c1`, the growth is 40.7% in test [1]; 9.92% (active) in test [2]; 63.9% in test [3]; 6.27% (active) in test [4]; 21% in [5]; 17.4% in test [6]. Besides, the growth in test [7] was 18.8%; in test [8] it was 52.6%; in test [9], 8.66% (active).

For the compound `O=C(NO)c1ccc(CN2CCN(c3nc(-c4ccccc4)c4ccccc4n3)CC2)cc1`, the growth in [1] was 23.1%; in test [2], 11.4%; in test [3] it was 11.2%; in test [4] it was 35%; in [5], 26.5%; in [6] it was -11.7% (active). Further, the figures for the growth in test [7], in test [8] and in test [9] were -23.8% (active), 43.3% and 5.75% (active), respectively.

Take `COc1ccc(/C=N/N=C(\C)c2ccc3c(c2)Nc2ccccc2S3)cc1O`: the growth in test [1] is 62.7%; in test [2], 25.7%; in [3] it was 55.1%; in test [4] it was 65.3%; in [5], 57.2%; in test [6] it was 45.1%. In addition, the growth is 67.2% in [7], 27.6% in test [8] and 49.3% in test [9].

Regarding `N#Cc1ccc(NC(=O)CSc2ccc(-c3ccc(Br)cc3)nn2)cc1`, the growth in test [1] was 88.8%; in test [2], 48.7%; in test [3] it was 68.8%; in [4] it was 76.7%; in test [5] it was 62.6%; in test [6], 58.9%. The growth in [7] was 67.2%; in test [8], 47.3%; in [9] it was 63.5%.

`N#Cc1ccc(-c2nn(-c3ccc(C(=O)O)cc3)cc2CNc2cc(Cl)cc(Cl)c2)cc1`: the growth is 65.4% in test [1]; 43.7% in test [2]; 80.1% in test [3]; 80.2% in test [4]; 53.3% in test [5]; 38.4% in test [6]. Moreover, the figures for the growth in test [7], in [8] and in test [9] were 30.6%, 60.2% and 34.5%, respectively.

With `N#Cc1ccc(-c2nn(-c3ccc(C(=O)O)cc3)cc2CNc2ccc(Cl)cc2)cc1`, the growth in test [1] is 97.6%; in [2], 69.4%; in test [3], 102%; in test [4], 90.6%; in test [5], 78.6%; in test [6], 63.3%. The growth in [7] was 80.1%; in test [8], 97.8%; in test [9], 83.4%.

As for `Cc1ccc(C(=O)N/C(=C2/OCCN2C)[P+](c2ccccc2)(c2ccccc2)c2ccccc2)cc1`, the growth was 84.9% in test [1]; 50.4% in test [2]; 63.6% in [3]; 65.6% in test [4]; 92.7% in test [5]; 87.3% in test [6]. The figures for the growth in test [7], in [8] and in [9] were 91.4%, 49.6% and 82.9%, respectively.

`Cc1cccc(-c2nc(Nc3ccccc3C(=O)O)c3ccccc3n2)c1`: the growth in [1] is 50.5%; in test [2], 28.7%; in [3], 37.2%; in test [4], 66.1%; in [5], 37.5%; in test [6] it was 27.1%. The growth in test [7] is 47.7%; in test [8], 49.2%; in [9] it was 25.2%.

For the compound `Cc1ccc(-c2cc(C(=O)N=Nc3c(O)[nH]c4ccc(Br)cc34)c3ccccc3n2)cc1`, the growth in [1] is 85.8%; in [2], 17.8%; in test [3], 80.2%; in test [4], 41.7%; in [5] it was 80.9%; in test [6] it was 76.5%. The growth is 76% in [7], 103% in test [8] and 75.6% in [9].

Regarding `Cn1cc(/C=N/Nc2ccnc3cc(Cl)ccc23)c2ccccc21`, the growth is -92.7% (active) in [1]; 2.82% (active) in test [2]; -82.1% (active) in test [3]; -90.4% (active) in test [4]; -73.9% (active) in test [5]; -93.9% (active) in test [6]. For the same compound, the growth in [7] was -92% (active); in [8] it was -71% (active); in test [9] it was -66.9% (active).

For `CC(C)Sc1nc(NC2CC2)c(C#N)c(-c2ccccc2)n1`, the growth in test [1] was 86.2%; in test [2], 90%; in test [3], 104%; in test [4], 58.9%; in test [5], 61%; in [6] it was 54.9%. In addition, the values for the growth in test [7], in test [8] and in test [9] were 42%, 103% and 117%, respectively.

The values above are taken from PubChem BioAssay (NCI).
